Laboratory results from PubChem BioAssay (NCI).
The panel holds about 79,000 compounds, 15% with a hit somewhere; the sample as a whole holds those more often. Active and inactive are the calls of the source. Rule as the data show it: active = growth inhibition above about 70%; inactive = the rest.

What was measured:
[1] = NCI Yeast Anticancer Drug Screen. Data for the rad52 strain (AID 147);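 also: 0% = growth of vehicle-treated control cultures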; details: S. cerevisiae rad52 mutant growth inhibition, stronger effect = higher value
Outline: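 Compounds are applied to a genetically defined yeast strain lacking normal DNA damage repair, and inhibition of growth is expressed relative to cultures given vehicle only.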

[2] = NCI Yeast Anticancer Drug Screen. Data for the wt1 strain (AID 149);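 also: 0% = growth of vehicle-treated wt1 cultures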; details: S. cerevisiae wt1 strain (SPY 50644) growth inhibition, stronger effect = higher value
Outline: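 Readout: yeast growth inhibition, normalised to vehicle controls, in the wt1 strain exposed to test compounds.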

[3] = NCI Yeast Anticancer Drug Screen. Data for the rad50EPP+ strain (AID 151);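 also: 0% = growth of vehicle-treated control cultures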; details: S. cerevisiae rad50 mutant strain, stronger effect = higher value
Outline: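 Compounds were applied to the rad50EPP+ yeast strain, which bears a defined DNA repair alteration, and growth inhibition was determined relative to vehicle-treated cultures.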

[4] = NCI Yeast Anticancer Drug Screen. Data for the mgt1 strain (AID 153); details: S. cerevisiae mgt1 mutant growth inhibition, stronger effect = higher value
Outline: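 Strain: mgt1 yeast, one of a set carrying defined DNA damage repair or cell cycle control alterations. Compound-treated growth compared with vehicle.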

[5] = NCI Yeast Anticancer Drug Screen. Data for the rad50 strain (AID 155);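 also: 0% = growth of vehicle-only cultures of the same strain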; details: S. cerevisiae rad50 strain growth inhibition, stronger effect = higher value
Outline: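 Compounds were tested on a yeast strain with an engineered DNA damage repair alteration; the reported value is growth inhibition normalised to vehicle treatment.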

[6] = NCI Yeast Anticancer Drug Screen. Data for the mec2-1 strain (AID 157); details: S. cerevisiae mec2-1 strain, stronger effect = higher value
Outline: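 Strain: mec2-1 (DNA repair/cell cycle alteration). Compound exposure, then growth measured; inhibition expressed relative to vehicle.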

[7] = NCI Yeast Anticancer Drug Screen. Data for the rad14 strain (AID 159);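 also: 0% = growth of vehicle-treated control cultures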; details: S. cerevisiae rad14 strain growth inhibition, stronger effect = higher value
Outline: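 Compound-treated yeast with a defined DNA-repair lesion; growth inhibition normalised to vehicle-treated cultures.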

[8] = NCI Yeast Anticancer Drug Screen. Data for the sgs1 mgt1 strain (AID 161);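 also: 0% = growth of cultures given vehicle only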; details: S. cerevisiae sgs1 mgt1 strain, stronger effect = higher value
Outline: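 Mutant yeast exposed to compound; growth scored against vehicle-only wells.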

[9] = NCI Yeast Anticancer Drug Screen. Data for the CLN2oe strain (AID 163);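 also: 0% = growth of vehicle-only control cultures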; details: S. cerevisiae CLN2oe strain, stronger effect = higher value
Outline: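 Growth of a genetically modified yeast strain is measured after compound exposure and compared with cultures given vehicle alone.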

[10] = NCI Yeast Anticancer Drug Screen. Data for the cln2 rad14 strain (AID 165);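 also: 0% = growth equal to vehicle treated cultures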; details: S. cerevisiae cln2 rad14 strain, stronger effect = higher value
Outline: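 Compounds are applied to the cln2 rad14 yeast strain, and growth is then compared with that of vehicle-treated cultures to give inhibition.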

[11] = NCI Yeast Anticancer Drug Screen. Data for the bub3 strain (AID 167); details: S. cerevisiae bub3 mutant strain, stronger effect = higher value
Outline: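 Growth of a checkpoint-deficient yeast mutant is measured after compound exposure. Values represent inhibition relative to vehicle.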

[12] = NCI Yeast Anticancer Drug Screen. Data for the wt2 strain (AID 169);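 also: 0% = growth of vehicle-treated yeast cultures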; details: S. cerevisiae wt2 strain growth inhibition, stronger effect = higher value
Outline: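 This strain belongs to a panel of yeast strains with defined genetic alterations in DNA damage repair or cell cycle control. Compounds are applied, and growth inhibition is measured against vehicle-treated cultures.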

[13] = NCI Yeast Anticancer Drug Screen. Data for the mlh1 strain (AID 171);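 also: 0% = growth of vehicle-treated control cultures of the same strain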; details: S. cerevisiae mlh1 strain growth inhibition, stronger effect = higher value
Outline: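 Growth of the mutant yeast strain after compound exposure, expressed as inhibition relative to vehicle-only controls.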

[14] = NCI Yeast Anticancer Drug Screen. Data for the sgs1 strain (AID 173);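 also: 0% = growth of vehicle-only control cultures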; details: S. cerevisiae sgs1 mutant, stronger effect = higher value
Outline: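 Growth of a yeast strain bearing a defined genetic alteration is measured after compound treatment. Inhibition is expressed relative to vehicle-only controls.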

[15] = NCI Yeast Anticancer Drug Screen. Data for the mlh1 rad18 strain (AID 175); details: S. cerevisiae mlh1 rad18 strain growth inhibition, stronger effect = higher value
Outline: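 Read-out is yeast growth inhibition, calculated against vehicle-only controls. The compound was applied to a strain engineered with DNA damage repair alterations.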

[16] = NCI Yeast Anticancer Drug Screen. Data for the rad18 strain (AID 177); details: S. cerevisiae rad18 mutant growth inhibition, stronger effect = higher value
Outline: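 Growth of the mutant yeast strain after compound exposure, normalised to vehicle-only cultures.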

[17] = at 5.0 µM (retest, dose inferred, filed as 0.5)
[18] = at 50.0 µM (retest, dose inferred, filed as 5.0)

Measured: growth inhibition

NC(N)=NCCCS(=O)(=O)Nc1ccc(Nc2c3ccccc3nc3cc([N+](=O)[O-])ccc23)cc1
active: [1]; at 33.0 µM 79% | [1]; at 100.0 µM 91% | [5]; at 33.0 µM 83% | [5]; [18] 88% | [5]; at 50.0 µM 72.9% | [5]; at 100.0 µM 89% | [6]; [18] 74% | [6]; at 100.0 µM 70% | [7]; at 100.0 µM 81% | [8]; [18] 83% | [11]; [18] 70% | [11]; at 100.0 µM 74% | [13]; at 100.0 µM 81% | [15]; [18] 83% | [16]; at 100.0 µM 74%
inactive: [1]; at 1.2 µM -26% | [1]; at 3.7 µM 8% | [1]; at 11.0 µM 36% | [2]; at 1.2 µM -20% | [2]; at 3.7 µM -18% | [2]; at 11.0 µM -26% | [2]; at 33.0 µM -15% | [2]; at 100.0 µM 42% | [3]; at 1.2 µM -21% | [3]; at 3.7 µM -11% | [3]; at 11.0 µM 17% | [3]; at 33.0 µM 44% | [3]; at 100.0 µM 68% | [4]; at 1.2 µM -24% | [4]; at 3.7 µM -29% | [4]; at 11.0 µM -10% | [4]; at 33.0 µM 18% | [4]; at 100.0 µM 65% | [5]; at 1.2 µM -4% | [5]; at 3.7 µM -4% | [5]; [17] 23% | [5]; at 11.0 µM 44% | [6]; at 1.2 µM -37% | [6]; at 3.7 µM -32% | [6]; [17] -22% | [6]; at 11.0 µM -26% | [6]; at 33.0 µM 11% | [6]; at 50.0 µM 60% | [7]; at 1.2 µM -10% | [7]; at 3.7 µM -1% | [7]; at 11.0 µM -1% | [7]; at 33.0 µM 31% | [8]; [17] 20% | [8]; at 50.0 µM 63.1% | [9]; at 1.2 µM -65% | [9]; at 3.7 µM -47% | [9]; at 11.0 µM -51% | [9]; at 33.0 µM -11% | [9]; at 100.0 µM 49% | [10]; [17] -18% | [10]; [18] 66% | [10]; at 50.0 µM 47.4% | [11]; at 1.2 µM 0% | [11]; at 3.7 µM 0% | [11]; [17] 11% | [11]; at 11.0 µM -10% | [11]; at 33.0 µM 3% | [11]; at 50.0 µM 57.8% | [12]; at 1.2 µM -49% | [12]; at 3.7 µM -58% | [12]; at 11.0 µM -77% | [12]; at 33.0 µM 23% | [12]; at 100.0 µM 50% | [13]; at 1.2 µM -20% | [13]; at 3.7 µM -10% | [13]; at 11.0 µM 3% | [13]; at 33.0 µM 32% | [14]; at 1.2 µM 29% | [14]; at 3.7 µM 1% | [14]; at 11.0 µM -13% | [14]; at 33.0 µM 23% | [14]; at 100.0 µM 69% | [15]; [17] -8% | [16]; at 1.2 µM -28% | [16]; at 3.7 µM -39% | [16]; at 11.0 µM -41% | [16]; at 33.0 µM -13%
